Assay results published in PubChem BioAssay.
Unmarked numbers belong to inactive results. How the calls were made is not given here.

What follows are compounds tested on Aerobactin synthetase IucA (Klebsiella pneumoniae hvKP1) (assay: Biochemical IucA enzyme inhibition primary screen of the Spectrum library (AID 1346200;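 further: 100% = wells without compound and 0% = wells lacking enzyme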)). Details: malachite green pyrophosphate, A620, at 8 µM, stronger effect = lower value.

First: CCCCC(=O)Oc1ccccc1C(=O)O
Second: CCCCOc1cc(C(=O)NCCN(CC)CC)c2ccccc2n1
The activity remaining of the first is lower: 85.8% for the first, 103% for the second.

First: O=C(O)CCCCC1SCC2NC(=O)NC21 (stereo unspecified)
Second: CC[C@H](C)C(=O)O[C@H]1CCC=C2C=C[C@H](C)C(CCC3C[C@@H](O)CC(=O)O3)[C@H]21 (stereo partly specified)
The activity remaining of the first is higher: 121% for the first, 102% for the second.

Compared with `CC(=O)Nc1c(I)cc(I)c(C(=O)O)c1I`, `Nc1ccc(C(=O)O)c(O)c1` is lower in activity remaining: 119% for the first, 108% for the second.

Going from `NC(CSCSCC(N)C(=O)O)C(=O)O` (stereo unspecified) to `O=C(O)CN(CCN(CC(=O)O)CC(=O)O)CC(=O)O`, the activity remaining rises from 95.5% to 108%.

First: COc1ccc(-c2oc3cc(OC)c(OC)c(OC)c3c(=O)c2OC)cc1OC
Second: COc1c2occc2cc2ccc(=O)oc12
The activity remaining of the first is lower: 83.1% for the first, 124% for the second.

`CC(=O)Nc1ccc(S(=O)(=O)Nc2ccc([N+](=O)[O-])cc2)cc1` and `Cc1cc(C)nc(NS(=O)(=O)c2ccc(N)cc2)n1` are the same in activity remaining: 111% for the first, 111% for the second.

First: CC(C)[N+]1(C)C2CC[C@@H]1CC(OC(=O)C(CO)c1ccccc1)C2 (stereo partly specified)
Second: COc1cc(N)c(Cl)cc1C(=O)NC1CCN(Cc2ccccc2)CC1
The activity remaining of the first is lower: 109% for the first, 119% for the second.

Compared with `CC1(C)CC2C1CCC1(C)OC2(C)CCC1O` (stereo unspecified), `CC(=O)OCC(=O)[C@@]1(O)CCC2C3C[C@H](C)C4=CC(=O)C=CC4(C)C3[C@@H](O)CC21C` (stereo partly specified) is lower in activity remaining: 120% for the first, 93.6% for the second.

First: Cc1c(NC(=O)c2cccnc2)c(=O)n(-c2ccccc2)n1C
Second: Cc1c(N(C)CS(=O)(=O)O)c(=O)n(-c2ccccc2)n1C
The activity remaining of the first is lower: 85.4% for the first, 97.1% for the second.

Going from `O=C1C[C@@H](c2ccc(O)cc2)Oc2cc(O)cc(O)c21` to `CC/C(=C(/CC)c1ccc(O)cc1)c1ccc(O)cc1`, the activity remaining rises from 95.7% to 104%.

Compared with `CCC(C)C(=O)O[C@H]1C[C@H](O)C=C2C=C[C@H](C)[C@H](CC[C@@H](O)C[C@@H](O)CC(=O)O)C21` (stereo partly specified), `O=C(O)CCC(=O)OC[C@@H](NC(=O)C(Cl)Cl)[C@H](O)c1ccc([N+](=O)[O-])cc1` is lower in activity remaining: 113% for the first, 110% for the second.

Going from `CC(=O)NC1SCCC1=O` (stereo unspecified) to `O=C(NC1CCCCC1)NC1CCCCC1`, the activity remaining falls from 112% to 71.2%.

Going from `COc1ccc2c(c1)CCC1C2CC[C@@]2(C)C1CC[C@@H]2O` (stereo partly specified) to `Cc1c(C)c2c(c(C)c1O)CCC(C)(COc1ccc(CC3SC(=O)NC3=O)cc1)O2` (stereo unspecified), the activity remaining rises from 111% to 117%.

Compared with `CC(N)CCCC(C)(C)O` (stereo unspecified), `CCCCCCCCNC(C)C(O)c1ccc(SC(C)C)cc1` (stereo unspecified) is lower in activity remaining: 123% for the first, 114% for the second.

Compared with `CO[C@H]1O[C@H](CO)C(O[C@@H]2OC(C(=O)O)[C@@H](O[C@H]3O[C@H](COS(=O)(=O)O)C(O[C@@H]4OC(C(=O)O)[C@@H](O[C@H]5O[C@H](CO)C(O[C@@H]6OC(C(=O)O)[C@@H](O[C@H]7O[C@H](COS(=O)(=O)O)C(O[C@@H]8OC(C(=O)O)=C[C@H](O)C8OS(=O)(=O)O)[C@H](O)[C@H]7NC(C)=O)[C@H](O)[C@H]6O)[C@H](O)[C@H]5NC(C)=O)[C@H](O)[C@H]4O)[C@H](O)[C@H]3NC(C)=O)[C@H](O)[C@H]2O)[C@H](O)[C@H]1NC(C)=O` (stereo partly specified), `C=CC[C@@H]1/C=C(\C)C[C@H](C)C[C@H](OC)[C@H]2O[C@@](O)(C(=O)C(=O)N3CCCC[C@H]3C(=O)O[C@H](/C(C)=C/[C@@H]3CC[C@@H](O)[C@H](OC)C3)[C@H](C)[C@@H](O)CC1=O)[C@H](C)C[C@@H]2OC` is higher in activity remaining: 92.9% for the first, 105% for the second.

Compared with `O=c1c(-c2cc(O)c(O)c(O)c2)coc2cc(O)c(O)c(O)c12`, `COc1cc([C@@H]2c3cc4c(cc3C(O[C@@H]3O[C@@H]5CO[C@@H](c6cccs6)OC5[C@H](O)[C@H]3O)C3COC(=O)[C@@H]32)OCO4)cc(OC)c1O` (stereo partly specified) is lower in activity remaining: 93.2% for the first, 92.9% for the second.

First: O=C(OCC(O)CO)c1ccccc1Nc1ccnc2cc(Cl)ccc12 (stereo unspecified)
Second: Cc1onc(-c2ccccc2)c1-c1ccc(S(N)(=O)=O)cc1
The activity remaining of the first is higher: 119% for the first, 103% for the second.

Compared with `Nc1ccn(C2O[C@H](CO)[C@@H](O)[C@H]2O)c(=O)n1` (stereo partly specified), `C[C@H](CC(=O)C(O)C(C)(C)O)[C@H]1C(=O)C[C@@]2(C)C3=CCC4C(C)(C)[C@@H](O[C@@H]5OC[C@@H](O)[C@H](O)[C@H]5O)CC[C@@]45C[C@@]35[C@@H](O)C[C@]12C` (stereo partly specified) is higher in activity remaining: 101% for the first, 109% for the second.
